# Laboratory results as given in PubChem BioAssay (NCI).
# Values joined by “and” are separate entries in the source; they are usually repeats but may differ in a detail not shown here. Identical values can stand only once. About 79,000 compounds went through this panel and 15% of them were active in at least one assay; those are over-represented in the sample as a whole. Some structures have more than one record in an assay (separate samples or runs), and their calls can disagree. Active and inactive are the calls of the source. Cut-off read from the data, not from the text of the source: active = growth inhibition above about 70%; inactive = the rest.
# Tests used:
# [1] = NCI Yeast Anticancer Drug Screen. Data for the rad50EPP+ strain (AID 151);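 note: 0% = growth of vehicle-treated control cultures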; conditions: S. cerevisiae rad50 mutant strain, stronger effect = higher value
# Summary of the method: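 Measured: growth inhibition of rad50EPP+ yeast. Reference: vehicle-treated controls. Screen uses strains with defined genetic alterations in DNA damage repair or cell cycle control.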
# [2] = NCI Yeast Anticancer Drug Screen. Data for the mgt1 strain (AID 153); conditions: S. cerevisiae mgt1 mutant growth inhibition, stronger effect = higher value
# Summary of the method: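 Compounds were applied to mgt1 mutant yeast, and growth was then compared against vehicle-treated control cultures to give percent inhibition.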
# [3] = NCI Yeast Anticancer Drug Screen. Data for the rad50 strain (AID 155);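 note: 0% = growth of vehicle-only cultures of the same strain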; conditions: S. cerevisiae rad50 strain growth inhibition, stronger effect = higher value
# Summary of the method: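 Yeast carrying a defined DNA repair defect were exposed to test compounds, and growth was compared with vehicle-treated controls to give percent inhibition.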
# [4] = NCI Yeast Anticancer Drug Screen. Data for the mec2-1 strain (AID 157); conditions: S. cerevisiae mec2-1 strain, stronger effect = higher value
# Summary of the method: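 Compounds were applied to mec2-1 yeast cells. Their growth was then compared with that of vehicle-treated cultures to give growth inhibition.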
# [5] = NCI Yeast Anticancer Drug Screen. Data for the sgs1 mgt1 strain (AID 161);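 note: 0% = growth of cultures given vehicle only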; conditions: S. cerevisiae sgs1 mgt1 strain, stronger effect = higher value
# Summary of the method: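 Growth of a repair-deficient yeast mutant was monitored after compound treatment and expressed as inhibition relative to vehicle-treated cultures.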
# [6] = NCI Yeast Anticancer Drug Screen. Data for the CLN2oe strain (AID 163);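 note: 0% = growth of vehicle-only control cultures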; conditions: S. cerevisiae CLN2oe strain, stronger effect = higher value
# Summary of the method: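 Cells of an engineered yeast line with disturbed cell-cycle regulation are treated with compound. Inhibition of growth is then calculated relative to the vehicle-treated reference.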
# [7] = NCI Yeast Anticancer Drug Screen. Data for the cln2 rad14 strain (AID 165);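 note: 0% = growth equal to vehicle treated cultures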; conditions: S. cerevisiae cln2 rad14 strain, stronger effect = higher value
# Summary of the method: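 Strain: cln2 rad14 yeast, altered in cell cycle control and DNA damage repair. Read-out: growth inhibition vs vehicle.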
# [8] = NCI Yeast Anticancer Drug Screen. Data for the bub3 strain (AID 167); conditions: S. cerevisiae bub3 mutant strain, stronger effect = higher value
# Summary of the method: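 Compounds were applied to a genetically altered yeast strain carrying a cell-cycle control defect. Growth inhibition was scored against vehicle-treated controls.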
# [9] = NCI Yeast Anticancer Drug Screen. Data for the wt2 strain (AID 169);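 note: 0% = growth of vehicle-treated yeast cultures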; conditions: S. cerevisiae wt2 strain growth inhibition, stronger effect = higher value
# Summary of the method: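 Growth of compound-treated yeast is measured and expressed as inhibition relative to vehicle-only controls.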
# [10] = NCI Yeast Anticancer Drug Screen. Data for the mlh1 strain (AID 171);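 note: 0% = growth of vehicle-treated control cultures of the same strain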; conditions: S. cerevisiae mlh1 strain growth inhibition, stronger effect = higher value
# Summary of the method: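 Test agents were incubated with yeast bearing a defined DNA damage repair or cell cycle control alteration; values are growth inhibition normalised to vehicle-treated cultures.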
# [11] = NCI Yeast Anticancer Drug Screen. Data for the mlh1 rad18 strain (AID 175); conditions: S. cerevisiae mlh1 rad18 strain growth inhibition, stronger effect = higher value
# Summary of the method: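 A repair-deficient yeast strain is exposed to test compound, and growth is scored relative to vehicle-treated controls.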
# [12] = NCI Yeast Anticancer Drug Screen. Data for the rad18 strain (AID 177); conditions: S. cerevisiae rad18 mutant growth inhibition, stronger effect = higher value
# Summary of the method: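 DNA-repair-defective yeast; compound treatment; growth inhibition scored against vehicle.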
# [13] = at 5.0 µM (retest, dose inferred, filed as 0.5)
# [14] = at 50.0 µM (retest, dose inferred, filed as 5.0)
structure (smiles),measurement,setting,value
COc1ccc2cc(CN3CCC(C4CCN(Cc5ccc6cc(OC)ccc6c5)CC4)CC3)ccc2c1,growth inhibition,[1]; at 1.2 µM,-17% (inactive)
same,growth inhibition,[1]; at 3.7 µM,-14% (inactive)
same,growth inhibition,[1]; at 11.0 µM,-12% (inactive)
same,growth inhibition,[1]; at 33.0 µM,-2% (inactive)
same,growth inhibition,[1]; at 100.0 µM,98% (active)
same,growth inhibition,[2]; at 1.2 µM,-9% (inactive)
same,growth inhibition,[2]; at 3.7 µM,-5% (inactive)
same,growth inhibition,[2]; at 11.0 µM,0% (inactive)
same,growth inhibition,[2]; at 33.0 µM,4% (inactive)
same,growth inhibition,[2]; at 100.0 µM,97% (active)
same,growth inhibition,[3]; at 1.2 µM,-2% (inactive)
same,growth inhibition,[3]; at 3.7 µM,5% (inactive)
same,growth inhibition,[3]; [13],1% (inactive)
same,growth inhibition,[3]; at 11.0 µM,9% (inactive)
same,growth inhibition,[3]; at 33.0 µM,26% (inactive)
same,growth inhibition,[3]; [14],38% (inactive)
same,growth inhibition,[3]; at 50.0 µM,88.8% (active)
same,growth inhibition,[3]; at 100.0 µM,97% (active)
same,growth inhibition,[4]; at 1.2 µM,-17% (inactive)
same,growth inhibition,[4]; at 3.7 µM,-40% (inactive)
same,growth inhibition,[4]; [13],-2% (inactive)
same,growth inhibition,[4]; at 11.0 µM,-40% (inactive)
same,growth inhibition,[4]; at 33.0 µM,-31% (inactive)
same,growth inhibition,[4]; [14],22% (inactive)
same,growth inhibition,[4]; at 50.0 µM,75.7% (active)
same,growth inhibition,[4]; at 100.0 µM,98% (active)
same,growth inhibition,[5]; [13],7% (inactive)
same,growth inhibition,[5]; [14],4% (inactive)
same,growth inhibition,[5]; at 50.0 µM,83.2% (active)
same,growth inhibition,[6]; at 1.2 µM,16% (inactive)
same,growth inhibition,[6]; at 3.7 µM,29% (inactive)
same,growth inhibition,[6]; at 11.0 µM,19% (inactive)
same,growth inhibition,[6]; at 33.0 µM,36% (inactive)
same,growth inhibition,[6]; at 100.0 µM,98% (active)
same,growth inhibition,[7]; [13],19% (inactive)
same,growth inhibition,[7]; [14],-48% (inactive)
same,growth inhibition,[7]; at 50.0 µM,64.3% (inactive)
same,growth inhibition,[8]; at 1.2 µM,-32% (inactive)
same,growth inhibition,[8]; at 3.7 µM,-35% (inactive)
same,growth inhibition,[8]; [13],19% (inactive)
same,growth inhibition,[8]; at 11.0 µM,-28% (inactive)
same,growth inhibition,[8]; at 33.0 µM,-20% (inactive)
same,growth inhibition,[8]; [14],0% (inactive)
same,growth inhibition,[8]; at 50.0 µM,89% (active)
same,growth inhibition,[8]; at 100.0 µM,98% (active)
same,growth inhibition,[9]; at 1.2 µM,0% (inactive)
same,growth inhibition,[9]; at 3.7 µM,15% (inactive)
same,growth inhibition,[9]; at 11.0 µM,7% (inactive)
same,growth inhibition,[9]; at 33.0 µM,-3% (inactive)
same,growth inhibition,[9]; at 100.0 µM,98% (active)
same,growth inhibition,[10]; at 1.2 µM,-12% (inactive)
same,growth inhibition,[10]; at 3.7 µM,-15% (inactive)
same,growth inhibition,[10]; at 11.0 µM,-17% (inactive)
same,growth inhibition,[10]; at 33.0 µM,-26% (inactive)
same,growth inhibition,[10]; at 100.0 µM,97% (active)
same,growth inhibition,[11]; [13],-8% (inactive)
same,growth inhibition,[11]; [14],80% (active)
same,growth inhibition,[11]; at 50.0 µM,-19.2% (inactive)
same,growth inhibition,[12]; at 1.2 µM,0% (inactive)
same,growth inhibition,[12]; at 3.7 µM,0% (inactive)
same,growth inhibition,[12]; at 11.0 µM,3% (inactive)
same,growth inhibition,[12]; at 33.0 µM,22% (inactive)
same,growth inhibition,[12]; at 100.0 µM,98% (active)
CCCCCCCCCCCC[N+](C)(C)Cc1ccccc1 (tested in a mixture with another compound),growth inhibition,[3]; [13],79% (active) and 69% (inactive) and 58% (inactive)
same,growth inhibition,[3]; [14],99% (active)
same,growth inhibition,[3]; at 50.0 µM,98% (active) and 99.6% (active) and 97.7% (active)
same,growth inhibition,[4]; [13],79% (active) and 55% (inactive) and 44% (inactive)
same,growth inhibition,[4]; [14],100% (active)
same,growth inhibition,[4]; at 50.0 µM,99.7% (active) and 99.8% (active) and 86.8% (active)
same,growth inhibition,[5]; [13],93% (active) and 95% (active) and 89% (active)
same,growth inhibition,[5]; [14],100% (active) and 99% (active)
same,growth inhibition,[5]; at 50.0 µM,99.7% (active) and 99.8% (active) and 99.5% (active)
same,growth inhibition,[7]; [13],66% (inactive) and 58% (inactive) and 61% (inactive)
same,growth inhibition,[7]; [14],99% (active)
same,growth inhibition,[7]; at 50.0 µM,98.5% (active) and 97.3% (active) and 96% (active)
same,growth inhibition,[8]; [13],93% (active) and 76% (active)
same,growth inhibition,[8]; [14],100% (active) and 99% (active)
same,growth inhibition,[8]; at 50.0 µM,99.8% (active) and 99.3% (active) and 98.3% (active)
same,growth inhibition,[11]; [13],94% (active) and 74% (active) and 78% (active)
same,growth inhibition,[11]; [14],100% (active)
same,growth inhibition,[11]; at 50.0 µM,99.5% (active) and 98.9% (active)
OCC(O)C(O)C(O)C(O)c1nc2ccccc2[nH]1 (stereo unspecified),growth inhibition,[3]; [13],-2% (inactive) and -4% (inactive)
same,growth inhibition,[3]; [14],-1% (inactive) and -19% (inactive)
same,growth inhibition,[3]; at 50.0 µM,4% (inactive) [middle of 5 runs]
same,growth inhibition,[4]; [13],-17% (inactive) and -20% (inactive)
same,growth inhibition,[4]; [14],-30% (inactive)
same,growth inhibition,[4]; at 50.0 µM,0.75% (inactive) [middle of 5 runs]
same,growth inhibition,[5]; [13],3% (inactive) and -6% (inactive)
same,growth inhibition,[5]; [14],1% (inactive) and -14% (inactive)
same,growth inhibition,[5]; at 50.0 µM,2% (inactive) [middle of 5 runs]
same,growth inhibition,[7]; [13],0% (inactive) and 2% (inactive)
same,growth inhibition,[7]; [14],-1% (inactive) and 14% (inactive)
same,growth inhibition,[8]; [13],6% (inactive) and -5% (inactive)
same,growth inhibition,[8]; [14],12% (inactive) and -1% (inactive)
same,growth inhibition,[11]; [13],-1% (inactive) and -11% (inactive)
same,growth inhibition,[11]; [14],5% (inactive) and 1% (inactive)
